From PubChem
Rows were chosen to be rich in hits. Some 2.3% of all compounds tested hit in one or more screens of this group.
EBNA-1 inhibitor = blocks EBNA-1 binding to DNA. inhibition, % at 14.8 µM. EBNA-1 DNA binding, fluorescence polarization. hit rate 0.34% among 300,000; in the data active means inhibition above about 28%
PP5 inh = PP5 (human) phosphatase inhibition; P53041; purified PP5c, OMFP substrate fluorescence; inhibition, % at 6.7 µM; hit rate 0.18% among 320,000;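 active means inhibition above the campaign's mean inhibition across all tested compounds plus 3 SD, cut at about 9.5% in these data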
MsrA act = activates bovine MsrA enzyme | purified bovine MsrA, absorbance read-out | activation, % at 10.6 µM | hit rate 0.3% among 360,000 | AID 602163; in the data active means activation above about 7.5%
MsrA inhibitor = inhibits bovine methionine sulfoxide reductase A; purified bovine MsrA, absorbance read-out; inhibition, % at 15.5 µM; hit rate 0.75% among 360,000; AID 651718; in the data active means inhibition above about 4.5%
ZTA counter = blocks Epstein-Barr virus ZTA, an EBNA-1 counter-screen; P03206; hit rate 0.15% among 320,000; ZTA-DNA binding, fluorescence polarization; AID 2234; inhibition, % at 11 µM; in the data active means inhibition above about 33%
Target sequence (P03206 whole entry, looked up): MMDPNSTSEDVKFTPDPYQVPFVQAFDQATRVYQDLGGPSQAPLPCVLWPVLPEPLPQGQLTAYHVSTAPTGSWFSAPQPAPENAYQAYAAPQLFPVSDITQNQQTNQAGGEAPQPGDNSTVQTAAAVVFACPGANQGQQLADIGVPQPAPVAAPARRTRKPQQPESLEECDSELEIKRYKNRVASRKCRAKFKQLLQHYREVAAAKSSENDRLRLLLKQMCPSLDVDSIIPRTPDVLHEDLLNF
PP1 counter = PP1-alpha (human) inhibition in PP5 counter-screen | inhibition, % at 6.7 µM | purified PP1alpha, OMFP fluorescence | P62136 | hit rate 0.9% among 320,000;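 active means inhibition above the mean inhibition of all tested compounds plus 3 SD, computed separately for each screening campaign, cut at about 15% in these data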
Numbers stand for hits; i = inactive; nt = no result shown; + = active, no number.

SMILES	EBNA-1 inhibitor	PP5 inh	MsrA act	MsrA inhibitor	ZTA counter	PP1 counter
O=C(NCCO)c1cccc2c1-c1ccccc1C2=O	i	i	i	i	i	i
O=C(N/N=C/c1ccc(N2CCOCC2)c([N+](=O)[O-])c1)c1ccc(F)cc1	i	i	i	i	i	i
COc1ccc(CCC2(C)NC(=O)N(C(C)C(=O)N3c4ccccc4CC3C)C2=O)cc1 (stereo unspecified)	nt	i	i	i	i	i
CC(C)N(Cc1ccccc1)C(=O)COC(=O)C1CCN(S(=O)(=O)c2ccc3c(c2)OCCO3)CC1	i	i	i	i	i	16
Cc1cc(=O)oc2cc(OCC(=O)NCC3CCC(C(=O)O)CC3)ccc12 (stereo unspecified)	i	i	i	i	i	i
COCCN(C(=O)CSc1ccc2c(c1)OCCO2)c1c(N)n(CC(C)C)c(=O)[nH]c1=O	nt	nt	i	i	nt	nt
Nc1c(CO)nnn1-c1ccccc1	i	i	i	i	i	i
CCC(=O)NC(c1ccc(C)cc1)c1cc(Cl)c2cccnc2c1O (stereo unspecified)	nt	nt	i	nt	nt	nt
COc1cc(/C=C(\C#N)C(=O)c2ccc(O)c(O)c2)cc(I)c1O	i	i	i	4.6	i	i
C1CCN(c2nc3nonc3nc2N2CCCC2)C1	i	i	i	5.1	i	i
COc1ccc(N=C2S/C(=C\c3ccc(OC(C)C(=O)O)c(OC)c3)C(=O)N2CCc2c[nH]c3ccccc23)cc1 (stereo unspecified)	nt	nt	i	i	nt	nt
O=C1/C(=C/c2ccc(N3CCOCC3)o2)SC(=Nc2ccccc2)N1CCc1c[nH]c2ccccc12	i	i	i	nt	i	34
Cc1cccc(C(C)C)c1NC(=O)c1ccc(COc2ccc3c(C)cc(=O)oc3c2)cc1	i	i	i	i	i	17.3
N#C/C(=C\c1ccc([N+](=O)[O-])o1)C(=O)Nc1ccc(F)cc1	37.1	i	i	i	79.3	i
CCc1ccc(Cc2cnc(NC(=O)C3=NCCN3)s2)cc1	i	i	i	i	i	17
COc1cccc2c1NC(C(=O)O)C1CC=CC21 (stereo unspecified)	i	i	i	nt	37.7	37.4
O=C1c2c(O)ccc(O)c2C(=O)c2c(NCCNCCO)ccc(NCCNCCO)c21	110.4	i	i	i	+	21.0
O=C(O)c1cc(O)ccc1N=Nc1ccccc1	i	i	i	4.6	i	i
O=C(Nc1ccc2c(c1)C(=O)c1ccccc1-2)c1ccccc1	nt	nt	i	i	nt	nt
O=C1CC(=C2c3ccccc3-c3ccccc32)C(=O)N1CCN1CCN(c2cccc(Cl)c2)CC1	i	i	i	i	i	16
CCOc1ccc(C(=O)OCC(=O)Nc2cccnc2Cl)cc1OCC	nt	nt	i	i	nt	nt
Cc1ccc([N+](=O)[O-])cc1NC(=O)C1CCCC1	i	i	i	i	i	i
O=C(NCCO)Nc1ccc2nc(-c3ccco3)c(-c3ccco3)nc2c1	i	i	nt	nt	41.7	46.9
Cc1cc(/C=C2\C(=N)N3N=C(C(C)C)SC3=NC2=O)c(C)n1Cc1ccccc1	i	i	i	i	i	i
NS(=O)(=O)c1ccc(NC(=O)c2cc(-c3cccs3)nc3ccccc23)cc1	i	i	i	i	i	i
SMILES	EBNA-1 inhibitor	PP5 inh	MsrA act	MsrA inhibitor	ZTA counter	PP1 counter
CCOC(=O)/C=C(\C)Sc1cc(O)c2ccccc2c1O	nt	nt	i	41.4	nt	nt
COc1ccc(C(=O)Nc2cc(C)nn2-c2cccc(F)c2)cc1OC	i	i	i	i	i	i
CNc1oc(-c2cccs2)nc1C#N	i	i	i	i	i	i
CN1c2ccccc2C(O)=C(C(=O)Nc2ccccc2)S1(=O)=O	i	i	i	i	i	i
CC1=C(C#N)C(=O)N(C2CCS(=O)(=O)C2)C(=O)/C1=C\c1ccco1 (stereo unspecified)	63.2	i	nt	nt	78.6	35.2
COc1ccc(Cn2c(N)c(C#N)c3nc4ccccc4nc32)cc1	i	i	i	i	i	i
CCOC(=O)/C=c1\s/c(=C\c2ccc(C)cc2)c(=O)n1CC(=O)NCc1ccco1	45	i	i	i	i	i
CCCCN1CC(O)=C(c2nc(-c3ccc(Br)cc3)cs2)C1=N	i	i	i	i	i	i
NNC(=O)c1ccc(CSc2n[nH]c(=O)[nH]c2=O)cc1	i	i	i	i	i	16
CCOC(=O)c1sc2nc3c(SCCC#N)cc(C(=O)c4cc(F)ccc4O)cn3c(=O)c2c1C	i	i	i	i	i	i
COc1cc(C(=O)Nc2nc(OC)c(-c3ccccc3)c(OC)n2)cc(OC)c1OC	i	i	i	i	i	i
